Source: PubChem BioAssay (National Center for Advancing Translational Sciences (NCATS))
Tau fibril ThT: blocks human tau fibril formation measured by thioflavin T; P10636; recombinant tau K18 P301L, heparin-induced fibrillization, ThT fluorescence; Potency, µM (top dose mostly 57.4 µM), for inactives: top-dose activity, negative = inhibition, usual class: inhibitors; 2.1% of 270,000 active; also: nearly all actives have a fitted effect of over 55% in size
Target sequence (P10636 561-689 P618L limits assumed): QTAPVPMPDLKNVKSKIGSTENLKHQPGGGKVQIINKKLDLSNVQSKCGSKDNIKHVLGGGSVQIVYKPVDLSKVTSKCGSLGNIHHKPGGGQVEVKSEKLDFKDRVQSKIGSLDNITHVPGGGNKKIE
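Using a mix of unlabeled (15 uM) and Alexa 594-labeled (0.24 uM) tau K18 P301L, heparin-triggered fibrillization over 6 hr at 37 C was scored by ThT fluorescence.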
PLK1 PBD block: inhibitors of human PLK1 polo-box domain binding. 2.8% of 360,000 active. AID 720504. Potency, µM, without a hit: max response, negative = inhibition, most hits filed as inhibitors. P53350. Plk1 PBD binding of FITC phosphopeptide, fluorescence polarization; also: series mostly up to about 57 µM; nearly all actives have a fitted effect of over 65% in size
Target sequence (P53350 whole entry, looked up, the tested form may be a part): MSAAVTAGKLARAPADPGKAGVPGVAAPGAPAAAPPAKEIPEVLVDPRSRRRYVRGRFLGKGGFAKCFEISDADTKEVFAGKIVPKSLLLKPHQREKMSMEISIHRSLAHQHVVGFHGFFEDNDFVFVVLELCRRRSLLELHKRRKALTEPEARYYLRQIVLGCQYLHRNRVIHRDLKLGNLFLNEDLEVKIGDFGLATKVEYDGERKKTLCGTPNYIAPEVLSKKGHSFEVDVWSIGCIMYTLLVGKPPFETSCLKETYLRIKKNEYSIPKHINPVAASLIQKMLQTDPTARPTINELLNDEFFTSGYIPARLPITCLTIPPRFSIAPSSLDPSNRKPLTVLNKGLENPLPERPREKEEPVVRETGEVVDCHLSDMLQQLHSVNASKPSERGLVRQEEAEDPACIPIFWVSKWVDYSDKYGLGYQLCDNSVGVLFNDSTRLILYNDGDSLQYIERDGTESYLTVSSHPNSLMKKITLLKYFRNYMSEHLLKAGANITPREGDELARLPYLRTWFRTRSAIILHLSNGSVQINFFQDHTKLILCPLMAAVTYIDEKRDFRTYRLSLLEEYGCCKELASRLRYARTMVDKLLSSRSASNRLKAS
Tau fibril FP: inhibitors of human tau fibril formation; 0.39% of 280,000 active; P10636; K18 P301L tau heparin fibrillization, Alexa594 FP, 6 h; Potency, µM (titrated, usually from 57.7 µM), for inactives: top-dose activity, negative = inhibition, actives largely listed as inhibitors; AID 1468; also: nearly all actives have a fitted effect of over 55% in size
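Heparin (20 uM) drove fibril formation of recombinant tau K18 P301L, 15 uM unlabeled with 0.24 uM Alexa 594 label, for 6 hr at 37 C in 100 mM sodium acetate pH 7. Fluorescence polarization (555/632 nm) read 1 hr after 30 uM ThT.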
VDR inhibitor: blocks the human vitamin D receptor. P11473. VDR-SRC2-3 peptide fluorescence polarization, 2 h. Potency, µM, without a hit: max response, negative = inhibition, hits mostly inhibitors. 0.93% of 400,000 active. AID 504847
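FP read-out; VDR + SRC2-3 coactivator peptide; 23 nl compound by pintool; 2 h RT incubation; reagents held at 4 deg C, protected from light.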
Tau fluor cs: counter-screen for tau fibril formation inhibitors; Potency, µM (titrated, usually from 57.7 µM), inactives show at the top dose activity change, negative = decrease; 0.93% of 280,000 active; tau K18 P301L Alexa594 fluorescence, heparin fibrillization; also: nearly all actives have a fitted effect of over 55% in size
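Human tau K18 P301L (15 uM unlabeled, 0.24 uM Alexa 594-labeled) in 100 mM sodium acetate pH 7 with 20 uM heparin, 6 hr at 37 C. ThT 30 uM added, 1 hr ambient; Alexa 594 FP and total fluorescence read at 555/632 nm.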
Sfp inh: Sfp phosphopantetheinyl transferase inhibition. Biochemical Sfp PPTase activity, qHTS. 3.5% of 310,000 active. Q9F4F7. AID 1490. Potency, µM, without a hit: largest response in the series, negative = inhibition, actives largely listed as inhibitors;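 also: the enzyme is Sfp with the accession as filed and its product quenches rhodamine fluorescence; 0% = enzyme reaction without inhibitor and -100% = no enzyme wells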
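Buffer: 50 mM Hepes-Na pH 7.6, 10 mM MgCl2, 0.01% Nonidet P-40, 0.01% BSA. Enzyme 15 nM, pre-exposed to compound 15 min; substrates then added and fluorescence change tracked over 30 min.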
An asterisk follows results filed as active; u = inconclusive; x = not tested or not shown; [ ] = another dose, or the depositor's remark. Only some compounds are listed: those with a hit (about 6% of all), similar ones and a draw of the others. Calls follow the shape of the dose curve; as a rule, active = well fitted curve in the direction sought with a large enough effect; inconclusive = small, poorly fitted or top-dose-only effect, or another doubt; inactive = no such curve, though single readings can be large; an effect the other way counts as inactive or inconclusive. Unless noted, % is scaled to controls: 0 for no effect and ±100 for the full control effect; potency is read from the fitted curve at half-maximal effect.

SMILES	Tau fibril ThT	PLK1 PBD block	Tau fibril FP	VDR inhibitor	Tau fluor cs	Sfp inh
CCc1ccc2[nH]c(=O)c(CN(CCN(CC)CC)C(=S)NCc3ccco3)cc2c1	-13.0%	-4.5%	-0.9%	11.3%	-16.5%	79.4µM*
COC(=O)/C=C1\SC(=NC(=O)c2ccc(-c3ccccc3)cc2)NC1=O	x	18.9µM*	x	-9.0%	x	x
Cc1ccc(/C=c2\sc3nc(-c4cccs4)nn3c2=O)o1	u	-2.4%	-9.0%	35.5µM*	-15.9%	-4.5%
N#C/C(=C\c1ccc(C#N)cc1)C(=O)c1ccccc1	-13.7%	4.74µM*	-1.0%	79.4µM*	-19.1%	50.1µM*
Cc1ccc(CN(C)C(=O)C2CCCN2C(=O)c2cccs2)o1 (stereo not drawn)	u	-26.5%	-12.6%	-6.6%	-4.1%	35.5µM*
CC(CCc1ccccc1)NC(=O)Cn1c(=O)nc(-c2ccccc2F)c2cc(Cl)ccc21 (stereo not drawn)	u	x	-8.8%	16.7%	-22.6%	x
CC1CCC(NC(=O)c2ccc(CS(=O)(=O)c3cccc(C(F)(F)F)c3)o2)CC1 (stereo not drawn)	4.9%	x	9.8%	-0.8%	-10.1%	x
CCOC(=O)N/N=C1/C[C@@H](O)[C@@H](O)[C@@H]2[C@@H]3C(=O)N(C[C@@H]4CCCO4)C(=O)[C@H]3CC[C@H]12	-16.5%[11.5 µM]	x	2.5%[11.6 µM]	x	-18.7%[11.6 µM]	-15.1%
Cc1ccc([C@H]2C[C@@H](O)[C@H](n3cc(C4CC4)nn3)CN2C(=O)c2cccs2)cc1	x	-8.6%	x	x	x	x
COC(=O)c1ccccc1NC(=O)CN1C(=O)CSC1=O	-1.1%	-8.9%	2.9%	12.4%	1.1%	-3.3%
CCOC(=O)C1CCCN(C(=O)CN2C(=O)c3ccccc3S2(=O)=O)C1 (stereo not drawn)	x	1.8%	x	0.3%	x	x
COC(=O)c1c(NC(=O)CCCC(=O)O)sc(C)c1C	-2.6%	-14.4%	-10.6%	-13.3%	1.5%	19.0%
COc1cccc(C2=Nn3c(nnc3-c3ccccc3C)SC2)c1	x	x	x	x	x	63.1µM*
COc1ccc(CCNC(=O)c2ccc(-c3ccc([N+](=O)[O-])cc3Cl)o2)cc1OC	u	-9.6%	10.4%	-17.0%	u	-17.1%
Clc1cccc(-c2nn3c(Cn4cnc5ccccc54)nnc3s2)c1	-4.4%	10.6µM*	2.5%	u	-2.1%	20µM*
COc1ccc(OC)c2c1C(=O)c1ccccc1C2=O	35.5µM*	10.6µM*	u	10.7%	-25.9%	39.8µM*
COc1ccc(CC(=O)NCC(c2cccs2)S(=O)(=O)c2ccc(Cl)cc2)cc1 (stereo not drawn)	-7.1%	x	-7.6%	-2.3%	-13.2%	x
Cc1ncc(CO)c2c1Oc1nc(-c3ccccc3Cl)nc(SCc3ccccc3F)c1C2	-4.9%	x	0.5%	2.6%	-5.4%	x
COc1ccc(NC(=O)C(=O)NCC(c2ccc3c(c2)OCO3)N2CCN(C)CC2)cc1 (stereo not drawn)	-0.1%	x	2.8%	1.1%	0.3%	x
c1c2c(cc3sc(N4CCCCC4)nc13)OCO2	u	u	-16.5%	4.2%	-28.1%	-25.9%
Cc1ccc(S(=O)(=O)Nc2ccc(NC(=O)Nc3cccc(C(F)(F)F)c3)cc2)cc1	-10.8%	-1.6%	12.6µM*	-17.1%	2.51µM*[quencher]	29.4%
Cc1ccnc(SCC(=O)c2ccc([N+](=O)[O-])cc2)n1	u	-18.4%	-2.8%	-29.0%	-17.4%	44.7µM*
CCOC(=O)c1c(C)oc2nc(C)nc(NCCc3ccc(SC)cc3)c12	u	x	-5.2%	12.5%	-7.2%	x
Cc1ccc(OCC(=O)N/N=C/C=C/c2ccco2)cc1	u	u	-6.5%	u	-14.4%	35.5µM*
CN(C)Cc1ccccc1-c1ccc2ncnc(N(C)Cc3ccco3)c2c1	-13.1%	x	-2.0%	u	-10.5%	9.4%
SMILES	Tau fibril ThT	PLK1 PBD block	Tau fibril FP	VDR inhibitor	Tau fluor cs	Sfp inh
CCOC(=O)C1=CCN(S(=O)(=O)c2ccccc2C)C1c1cccc(Cl)c1 (stereo not drawn)	x	-1.7%	x	x	x	x
CCN(CC)S(=O)(=O)c1cc([N+](=O)[O-])ccc1NNC(=O)Nc1ccc(F)cc1	-14.4%	-7.3%	7.0%	-0.1%	u	44.7µM*
N#C/C(=C\c1ccc(N2CCOCC2)c([N+](=O)[O-])c1)c1nc2ccccc2[nH]1	5.01µM*	-6.4%	-7.2%	0.5%	22.4µM*[quencher]	-8.9%
CCSc1ncc(Cl)c(C(=O)N(Cc2ccccc2)c2ccc(OC)cc2)n1	-7.6%	x	-0.2%	-0.2%	-11.5%	x
CC1CCC(C(C)C)C2=C1C(C#N)(C#N)C(C#N)(C#N)C(c1ccccc1)N2 (stereo not drawn)	22.4µM*	u	-9.5%	89.1µM*	u	u
CNc1c2cccc(C)c2nc2c(C(=O)NCCN(C)C)cccc12	x	16.8µM*	x	31.9%	x	x
CO/N=C(/C(=O)N[C@@H]1C(=O)N2C(C(=O)O)=C(CSc3nc(C)c(CC(=O)O)s3)CS[C@H]12)c1csc(N)n1	x	x	x	35.5µM*	x	u
O=C(Nc1cccc(S(=O)(=O)N2CCCCCC2)c1)c1cc(=O)c2ccccc2o1	-9.4%	-8.7%	u	-14.4%	14.1µM*[quencher]	12.8%
CCn1c(SCC(=O)Nc2ccccc2Br)nnc1-c1cnccn1	x	21.2µM*	x	-23.4%	x	9.7%
CCN(CC)c1ccc(/C=N/NC(=O)c2ccc(O)cc2)cc1	3.16µM*	x	16.2%	0.6%	u	-4.2%
CCOc1ccccc1C(=O)N(Cc1ccco1)C1CCS(=O)(=O)C1 (stereo not drawn)	-4.0%	-8.3%	1.9%	12.1%	-1.8%	50.1µM*
Cc1ccc(OCCn2cc(/C=N/NC(=O)c3ccncc3)c3ccccc32)cc1	-8.0%	15µM*	5.5%	8.4%	12.6µM*[quencher]	0.2%
CCOC(=O)N1CCC(NC(=O)c2cnn(-c3ccc(F)cc3)c2-n2cccc2)CC1	1.3%	x	6.5%	15.1%	-5.8%	x
C/C=C/C(=O)N1CC2(CC(c3cccc(NC(=O)CC)c3)=NO2)C[C@H]1C(N)=O (stereo partly drawn)	-6.3%	-11.3%	-3.8%	-8.3%	-0.6%	-6.2%
CCOC(=O)N=S(N)(=O)c1ccc(Cl)cc1 (stereo not drawn)	-1.8%	10.6µM*	-2.0%	-4.5%	2.7%	19.2%
O=[N+]([O-])c1ccc(N=Nc2ccc(O)cc2O)cc1	2.51µM*	-3.5%	-12.9%	14.8%	14.1µM*[quencher]	-9.6%
Cc1nc(NC(=O)C2CCCC2)sc1Cc1ccc2c(c1)OCO2	-15.3%	-2.4%	5.8%	15.4%	u	-11.5%
Cc1c(CCO)c(=O)n(-c2ccccc2)n1S(=O)(=O)c1c(Cl)cc(Cl)cc1Cl	u	u	-0.3%	9.1%	-13.1%	70.8µM*
O=C(c1ccc(S(=O)(=O)Cc2cc(F)ccc2F)c([N+](=O)[O-])c1)N1CCCCC1	-13.4%	u	2.5%	u	-18.7%	-5.8%
COc1ccc(-c2nc3ccccn3c2Nc2ccccc2C)cc1	x	x	x	-4.6%	x	x
CC(=O)Nc1ccc(Nc2cc(C)nc3c(-c4ccccc4)cnn23)cc1	u	-7.3%	14.3%	-10.9%	15.8µM*[quencher]	-0.7%
COc1ccc(Oc2ncc3nc(-c4cc(F)cc(F)c4)c(=O)n(C)c3n2)cc1	x	x	x	-1.3%	x	-23.7%
Cc1cc(C)cc(-n2cnc3cc(C(=O)NCCc4ccccc4)ccc32)c1	-16.5%	x	6.7%	1.4%	-12.3%	x
